Source: PubChem BioAssay
Spn DPM-DC inh: blocks S. pneumoniae diphosphomevalonate decarboxylase; calls only at 10 µM; hit rate 0.49% among 65,000; AID 556; purified DPM-DC, PK/LDH coupled NADH fluorescence;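 active = the 320 compounds with the highest percent inhibition in the single-dose primary screen, excluding strongly autofluorescent ones, cut at about 32% in these data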;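 also: kinetic rate of NADH fluorescence loss reporting ADP formed by the decarboxylase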
Autofluor 339: intrinsic fluorescence of library compounds, ex339/em460 – biochemical, MLSMR library, data from DPM-DC assay, artefact control, profiling panel | compound autofluorescence, ex339/em460 nm, NADH buffer; stronger effect = higher value; 1 = no-compound wells, NADH background | fluorescence fold increase at 10 µM | hit rate 5.5% among 65,000 | AID 709;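 active = at 10 µM, mean starting fluorescence two-fold or more over control wells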;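 also: signal is the first read of a kinetic run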
Spn MK inh: inhibitors of Streptococcus pneumoniae mevalonate kinase; purified MK, PK/LDH-coupled NADH absorbance 340 nm; hit rate 0.48% among 65,000; inhibition, % at 10 µM;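 active = ranked among the strongest by inhibition in the single 10 µM screen, a fixed top-ranked set picked for dose follow-up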
NADH enzymes: inhibition of NAD/NADH coupling enzymes, library profiling. IC50, µM (top dose mostly 10 µM), for the others: at the highest dose inhibition. coupled PK/LDH NADH assays, four targets. hit rate 0.02% among 65,000. AID 774;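 active = single-dose screening hits from any of four coupled enzyme assays that gave an IC50 when retested across doses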;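 also: the DPM-DC format reads NADH fluorescence rather than 340 nm absorbance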
A340 absorber: compound absorbs light at 340 nm | AID 708 | 65,000 tested, under 10 active | compound absorbance at 340 nm, fold over control | fold change at 10 µM;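 active = at 10 µM dose, initial 340 nm absorbance at least 2 fold that of control wells; inactive = change under 2 fold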;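 also: initial absorbance extrapolated from kinetic A340 decline of NADH oxidation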
Spn PMK inh: S. pneumoniae PMK inhibition | inhibition, % at 10 µM | hit rate 0.49% among 65,000 | purified PMK, PK/LDH-coupled NADH absorbance 340 nm | AID 539;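 active = top-ranked compounds by inhibition in the single 10 µM screen, taking a fixed number of the strongest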;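 also: 0% = full reaction with DMSO carrier and 100% = background rate without enzyme reaction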
* = called active by the depositor; i = inactive; / = no result given; + = active, no number; [ ] = remark or other dose. An excerpt weighted towards active compounds, which were near 6.8% of everything screened.

SMILES	Spn DPM-DC inh	Autofluor 339	Spn MK inh	NADH enzymes	A340 absorber	Spn PMK inh
CSc1ccc2[nH]c(=O)cc(C)c2c1	/	3.75*	2.0	2.0%	1.02	1.0
COc1ccccc1-c1cc(C(F)(F)F)nc(N2CCCC2)n1	i	1.35	6.0	2.0%	1.07	0.0
CCCCCCn1cnc2c(c1=O)c1nc3ccccc3nc1n2Cc1cccs1	i	2.33*	3.0	6.0%	1.08	5.0
CCOc1cccc2cc(-c3nnc(-c4ccccc4)o3)c(=O)oc12	i	1.38	6.0	8.0%	1.07	13.0
COc1ccc(NC(=O)NS(=O)(=O)c2ccc(C)cc2)c(OC)c1	i	1.58	12.0	8.0%	1.01	11.0
CC(C)C(C(=O)N1CCOCC1)N1C(=O)c2ccccc2C1=O (stereo not given)	i	1.11	3.0	2.0%	1.03	3.0
CCN(CC)CCOC(=O)c1c(C)n(C)c2ccc(OC)cc12	i	1.12	0.0	2.0%	1.02	5.0
CCn1c(=O)c(C)nn2c3ccccc3nc12	i	1.08	10.0	6.0%	1.04	7.0
CCCC(C(=O)NC1CCCC1)N(CCCN1CCOCC1)C(=O)c1snc(C(N)=O)c1N (stereo not given)	i	2.16*	0.0	10.0%	1.04	11.0
Nc1c(S(=O)(=O)c2cccs2)c2nc3ccccc3nc2n1Cc1ccc2c(c1)OCO2	+	2.67*	2.0	14.0%	1.09	6.0
CCOC(=O)c1cc2c(=O)n3ccccc3nc2n(Cc2ccccc2Cl)c1=N	/	2.3*	0.0	1.0%	1	1.0
CCOc1cc2[nH]c(=O)n(CC3CCC(C(=O)NCCC(C)C)CC3)c(=O)c2cc1OCC (stereo not given)	i	1.43	3.0	1.0%	1.05	1.0
Cc1nnc2sc(-c3ccc(NC(=O)c4ccc(-c5ccc(Cl)cc5Cl)o4)cc3)nn12	/	3.87*	11.0	6.0%	1.14	1.0
CC1(C)CC(=O)C2=C(C1)Nc1ccccc1NC2c1ccccn1 (stereo not given)	i	0.99	6.0	8.0%	1.21	16.0
N=c1c[n+](N2CCOCC2)[n-]o1	i	1.02	8.0	3.0%	0.98	5.0
CCC(C)(C(=O)NC1CCCCC1)N(C(=O)C1CCC(=O)N1)c1ccc(C)cc1 (stereo not given)	i	1.13	10.0	3.0%	1.03	0.0
C#C[C@]1(O)CC[C@H]2[C@@H]3CCc4cc(O)ccc4[C@H]3CC[C@@]21C	i	1.09	4.0	1.0%	1.03	0.0
COc1cc2[nH]c3c(=O)n(CCN4CCCCC4)cnc3c2cc1OC	/	3.63*	11.0	10.0%	1.1	9.0
COc1ccc(CCC(=O)NCCc2cn3c(C)csc3n2)cc1	i	0.98	12.0	7.0%	1.03	8.0
Cc1ccc(-c2nc3cc(NC(=O)C(C)C)ccc3o2)cc1	/	2.46*	5.0	2.0%	1.08	1.0
Nc1nc(-c2cccs2)c(NC(=O)c2ccccc2)s1	i	1.05	5.0	6.0%	1.04	12.0
CCOC(=O)c1ccccc1NC(=O)CSc1nnc(COc2ccccc2)n1CC	i	1.18	3.0	5.0%	0.99	13.0
COc1cc2cc(CN(CCCO)S(=O)(=O)c3ccccc3)c(=O)[nH]c2cc1OC	/	3.89*	5.0	3.0%	1.12	0.0
O=C(O)c1cc2c([nH]c1=O)CCCC2	/	2.3*	6.0	4.0%	1.01	11.0
COCCOC(=O)c1c(C)oc2ccc(NS(=O)(=O)c3ccc(F)cc3)cc12	+	1.01	10.0	5.0%	0.99	0.0
SMILES	Spn DPM-DC inh	Autofluor 339	Spn MK inh	NADH enzymes	A340 absorber	Spn PMK inh
O=C(CCCc1c[nH]c2ccccc12)N1CCN(c2ccc(N3CCOCC3)nn2)CC1	/	2.15*	5.0	3.0%	1.04	1.0
Cc1ccnc2ccc(-c3nc4ccccc4o3)cc12	/	5.01*	0.0	6.0%	1.04	11.0
CCN(CC)CCN(Cc1cc2cc(C)ccc2[nH]c1=O)C(=O)Nc1ccccc1OC	i	1.16	5.0	6.0%	1	11.0
N#Cc1c(-c2cccs2)cc(-c2cccnc2)nc1N	/	3.82*	0.0	2.0%	1.11	3.0
Cc1c(O)c(CN2CCCCC2)cc2c3c(c(=O)oc12)CCC3	/	2.48*	0.0	2.0%	1.03	5.0
COc1ccc(-c2oc3ncn4nc(COc5ccccc5)nc4c3c2-c2ccc(OC)cc2)cc1	/	2.42*	6.0	6.0%	1.11	6.0
COc1nc(-c2ccccc2)ccc1-c1noc(C)n1	i	1.28	9.0	6.0%	1.08	0.0
Nc1nc(N2CCCCC2)nc2ccccc12	/	3.89*	9.0	9.0%	1.06	8.0
O=C(Nc1c(-c2ccccc2)nc2sccn12)c1ccccc1	i	1.07	15.0	18.0%	1.03	40.0*
c1nc(NC2CCCC2)c2[nH]cnc2n1	i	1.29	5.0	4.0%	1.03	0.0
COc1ccc2c(c1)c1c(n2C(C)=O)C(OC(C)=O)=NCC1	/	2.3*	4.0	4.0%	1.01	7.0
COc1ccc(C2CC(c3cccc(OC)c3OC)n3nnnc3N2)cc1 (stereo not given)	i	1.11	3.0	2.0%	1.05	2.0
Cc1cc2n(n1)C(c1sccc1C)Nc1c(C)cccc1-2 (stereo not given)	i	2.06*	5.0	4.0%	1.02	6.0
CCCCc1nc(NCCN2CCOCC2)c(C#N)c2c1COC(C)(C)C2	i	1.17	11.0	3.0%	1.01	2.0
COc1cc(OC)nc(NC(=O)COC(=O)C2CCCCC2)n1	i	1.13	2.0	4.0%	1.02	9.0
CC(=O)c1c(C)[nH]c(C(=O)N2CCN(c3ncccn3)CC2)c1C	i	1.07	0.0	0.0%	1.05	0.0
CCOc1ccc(C(=O)N2CCN(Cc3ccccc3)CC2)cc1	i	1.1	13.0	4.0%	1.03	0.0
CC(C)(C)OC(=O)NCCC(=O)Oc1ccc2ccc(=O)oc2c1	/	2.26*	6.0	8.0%	1.03	9.0
COc1ccc2[nH]c(=O)c(CN(CCCN(C)C)C(=O)Nc3ccc(F)cc3)cc2c1	i	2.74*	3.0	6.0%	1.07	9.0
CCOC(=O)C1Cc2cc3c(cc2C1=O)CC(C(=O)OCC)C3=O (stereo not given)	/	3.73*	0.0	1.0%	1.09	2.0
CSc1cccc(NC(=O)CN(C)S(=O)(=O)c2ccc(C)cc2)c1	i	1.11	5.0	2.0%	1.02	1.0
CCOC(=O)c1cccc(NC(=O)CS(=O)(=O)Cc2nc(-c3cccc(OC)c3)oc2C)c1	i	0.99	2.0	2.0%	0.98	9.0
CCN(CC)S(=O)(=O)c1ccc(-c2nnc(SCc3nnc(-c4ccccc4)o3)o2)cc1	i	1.17	7.0	6.0%	1.06	7.0
COC(=O)c1oc2ccc(Br)cc2c1NC(=O)CN1CCN(C)CC1	i	1.06	7.0	3.0%	1	12.0
O=C(CCCCCC(=O)N(CCO)CCO)N(CCO)CCO	i	1.09	11.0	6.0%	1.03	7.0
Nc1ccc2c3c(cccc13)CC2	/	2.33*	6.0	4.0%	1.04	2.0
c1coc(-c2nc(-c3ccco3)c(-c3ccco3)nc2-c2ccco2)c1	/	2.24*	16.0	16.0%	1.14	16.0
